High-throughput results: PubChem, several laboratories
This is a sample that favours compounds with a hit; in the whole collection about 3.1% have one here.
EBV LMP1 NFkB: EBV LMP1-driven NF-kappaB luciferase reporter inhibitors, primary screen, cell-based, luminescence, single point; LMP1-induced NF-kappaB luciferase reporter cells; inhibition, % at 12.5 µM; 350,000 compounds, 0.69% hits; AID 504558, 2011; in the data active means inhibition above about 41%; inconclusive means no clear call, values can overlap the other calls;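 further: 0% = neutral control wells and 100% = reference inhibitor control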
PAX8 reporter: inhibitors of PAX8-driven TPO luciferase reporter, primary screen, RMG-I cells, single concentration. SteadyGlo, 24 h. inhibition, % at 12.6 µM. 360,000 compounds, 1.2% hits. AID 652154, 2013;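 active means mean replicate inhibition at least 60% with every replicate also reaching 60%; inconclusive means only one of the two criteria is met; inactive means mean below 60% and not all replicates reaching 60%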;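 further: luciferase light reporting Pax8 driven TPO promoter activity; plate controls were median of neutral control wells for no effect and mitoxantrone controls for full effect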
LGR2 inh: inhibitors of bursicon-induced LGR2 CRE-luciferase signal, primary screen, cell-based, HEK293, CRE-luciferase reporter, bursicon stimulation | bursicon-stimulated, 4 h | inhibition, % at 9.99 µM | 380,000 compounds, 0.35% hits | AID 720647, 2013;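 active means drop in luminescence signal, shown as inhibition above about 50% in the replicate tests, limit read from the data, passing the limit was not always enough; inconclusive means probably only some replicates passing the limit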;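 further: agonist challenge used bursicon conditioned medium at about half maximal strength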
TROY NFkB inh: inhibitors of TROY-driven NF-kB signaling, primary screen, Q293 LMP1-TROYcd cells, NF-kB luciferase, uHTS. Q293 LMP1-TROYcd NF-kB luciferase reporter, 4 h. inhibition, % at 10 µM. 360,000 compounds, 0.98% hits;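 active means compounds whose plate-normalised and pattern-corrected inhibition of the luciferase reporter signal at the single screening dose is 50% or more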
EWS-Fli block: EWS/Fli-driven NR0B1 reporter inhibitors, primary screen, A673 cells, NR0B1 luciferase, luminescence, MLPCN library. 350,000 compounds, 0.67% hits. viability-normalised. inhibition, % at 12.6 µM;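 active means mean inhibition of at least 50% after viability correction, with every replicate also passing that limit; inconclusive means mean reaches 50% but only one of two replicates passes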;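 further: firefly luciferase signal divided by Alamar Blue viability fluorescence both relative to DMSO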
TWEAK-Fn14 inh: inhibitors of TWEAK-Fn14 signaling, primary screen, luciferase reporter cells, uHTS | TWEAK-stimulated Fn14 reporter cells, luciferase luminescence, 8 h | AID 1159606, 2016 | inhibition, % at 10 µM | 360,000 compounds, 2% hits; in the data active means inhibition above about 50%
An asterisk follows results filed as active; ? = inconclusive; . = no result given.

SMILES	EBV LMP1 NFkB	PAX8 reporter	LGR2 inh	TROY NFkB inh	EWS-Fli block	TWEAK-Fn14 inh
O=C1NN(c2ccccc2)C(=O)/C1=C/c1ccc(Sc2ccc(Cl)cc2)o1	-7	-10	11	-6	12	63*
COc1ccc(/C=N/Nc2cc(C)nc3ccccc23)cc1	-1	1	-7	-4	10	-26
CO[C@H]1CN(C)C(=O)c2ccc(NS(=O)(=O)c3ccc(C)cc3)cc2OC[C@H](C)N(Cc2nccs2)C[C@@H]1C	.	.	6	.	10	.
CCc1c(C)nc2ccc(Br)cc2c1Cl	-3	.	.	-31	.	-18
CSc1nnc(NC(=O)c2nc(S(=O)(=O)Cc3ccccc3F)ncc2Cl)s1	13	1	-10	7	28	97*
CSC(=S)NN=C(C)c1cccc(C)n1	5	76*	?	16	13	91*
OC[C@H]1CC[C@@H]2O[C@H](CCc3ccc(C#CCc4ccccc4)cc3)[C@@H](n3cc(-c4ccccc4)nn3)C[C@@H]2O1	.	71*	.	.	13	.
COc1ccccc1/C=C1\SC(=S)N(CCC(=O)NC2=NCCS2)C1=O	-12	-5	.	28	15	25
Cc1ccc(S(=O)(=O)Nc2ccc3c(c2)C(=O)N([C@@H](C)CO)C[C@@H](C)[C@H](CN(C)S(=O)(=O)c2cccs2)OCCCC[C@H](C)O3)cc1	.	-17	-16	.	5	.
Nc1c(Cl)cnn(-c2ccccc2)c1=O	.	8	4	-6	-3	14
O=[N+]([O-])c1ccccc1S(=O)(=O)Oc1ccccc1/C=N/n1cnnc1	-7	98*	5	-5	3	11
C/C(=N\Nc1ncnc2sc(C)c(C)c12)c1ccccn1	84*	58	-3	23	7	73*
Clc1cccc(-c2cc3nc4c(c(N5CCN(c6cnccn6)CC5)n3n2)CCCC4)c1	-48	.	.	26	.	61*
CCOc1ccc(S(=O)(=O)Nc2cc(SCC(=O)O)c(O)c3ccccc23)cc1	-8	53	19	54*	5	32
COc1cc(C(=O)NC(=S)N(C)Cc2ccccc2)cc(OC)c1OC	2	-3	5	-20	13	-4
C#CCn1c(S(=O)(=O)Cc2ccc(F)cc2)nc(-c2ccccc2)c1-c1ccccc1	43*	.	.	12	.	-31
Cc1ccc(S(=O)(=O)Nc2ccc3c(c2)C(=O)N([C@@H](C)CO)C[C@H](C)[C@H](CN(C)Cc2ccc(C(F)(F)F)cc2)OCCCC[C@H](C)O3)cc1	.	108*	-6	.	6	.
COCC1CCN(C(=O)c2cc(COc3ccc4c(c3)CCCC4)on2)C1 (stereo unspecified)	-4	-14	-27	-22	-11	10
CCc1ccc(C(=O)CN(C#N)c2nc(C)cc(C)n2)cc1	-14	16	-6	7	.	62*
COc1ccc(NC(=O)N2CCCC(c3nc(-c4ccc(OC)cc4)no3)C2)cc1 (stereo unspecified)	9	-47	-68	33	0	36
CC1CCCCC1NC(=O)/C(C#N)=C/c1ccccc1F (stereo unspecified)	7	14	38	30	14	70*
COc1cccc(-c2cccc(-c3nc(C(=O)N(C)C)cc4c3[C@H](CCO)N([S@@](=O)C(C)(C)C)C4)c2)c1	.	41	-7	.	-1	.
N=c1c(-c2nc3ccccc3[nH]2)cc(C(=O)c2cccs2)nn1-c1ccccc1	42*	.	.	-14	.	-25
CC(C)CNC(=O)NC(=O)COC(=O)c1ccccc1Sc1ccc(C(F)(F)F)cc1[N+](=O)[O-]	10	24	5	31	.	57*
C[C@@H]1CN([C@H](C)CO)C(=O)c2cc(NS(=O)(=O)c3ccc(F)cc3)ccc2O[C@H]1CN(C)C(=O)Nc1ccc(F)cc1	.	.	-2	.	3	.
SMILES	EBV LMP1 NFkB	PAX8 reporter	LGR2 inh	TROY NFkB inh	EWS-Fli block	TWEAK-Fn14 inh
Cc1ccc(S(=O)(=O)N(C)c2ccc(OCC(=O)Nc3nc(-c4ccccc4)cs3)cc2)cc1	7	8	26	-7	.	17
C[C@@H]1CN([C@H](C)CO)C(=O)c2cccc(NS(=O)(=O)c3ccccc3)c2O[C@@H]1CN(C)C(=O)Nc1ccc(C(F)(F)F)cc1	.	8	-6	.	-6	.
O=C(Nc1ccc(Oc2ccccc2)cc1)C1CCN(c2c3c(nc4ncnn24)CCC3)CC1	33	.	.	51*	.	79*
CC(C)C#Cc1ccc2c(c1)O[C@@H](CN(C)C(=O)c1cccc(F)c1)[C@H](C)CN([C@H](C)CO)S2(=O)=O	.	.	12	.	1	.
O=C(/C=C/c1cccc([N+](=O)[O-])c1)NC(=S)Nc1ccc(CN2CCOCC2)cc1	-18	5	34	20	12	63*
COc1ccc(NC(=O)N(C)C[C@H]2Oc3ccc(NS(=O)(=O)c4ccc(Cl)cc4)cc3C(=O)N([C@H](C)CO)C[C@H]2C)cc1	.	.	-4	.	3	.
Cc1noc(C)c1NC(=O)N(C)C[C@H]1Oc2ccc(NC(=O)Nc3ccc4c(c3)OCO4)cc2CC(=O)N([C@H](C)CO)C[C@@H]1C	.	-13	1	.	-9	.
Cc1[nH]n(C(N)=S)c(=O)c1N=Nc1cccc([N+](=O)[O-])c1C	-11	.	.	-33	.	-35
CCSc1ccccc1C(=O)n1nnc2ccccc21	-1	.	21	43	8	72*
CC1(C)CC(=O)C(CC2=C(O)CC(C)(C)CC2=O)=C(O)C1	66*	.	.	-2	.	0
O=C(CCl)N(CCc1ccccc1)CCc1ccccc1	-7	-21	-1	1	59*	9
O=C(C[C@@H]1C=C[C@H](NC(=O)c2ccncc2)[C@@H](CO)O1)NCc1ccncn1	.	10	-9	.	.	.
CC(=O)Nc1ccc(CNc2ncnc3ccc(-c4c(C)noc4C)cc23)cc1	20	-178	-20	-9	70*	4
O=C(Nc1ccc2c(c1)[C@H]1C[C@@H](CC(=O)N3CCOCC3)O[C@@H](CO)[C@H]1O2)NC1CCCC1	.	-15	2	.	-1	.
CC(=O)N1CCN(c2ccc(NC(=O)c3ccc([N+](=O)[O-])o3)cc2Cl)CC1	-26	102*	26	8	50	29
CCCCCC[n+]1ccccc1/C=C/c1ccc(N(C)C)cc1	.	98*	18	56*	38	50*
CN(C)CC(=O)Nc1ccc2c(c1)[C@H]1C[C@H](CC(=O)N3CCOCC3)O[C@H](CO)[C@H]1O2	.	5	5	.	-6	.
